Laboratory results: the supplement of paper PMC6555819

How the values were obtained:
Assay in all cases: PBM binding z-score (relative to random genomic background probes); higher = stronger binding; sequences stand for … in GC…GCGATTGACAGCGTAGAATGAAGG
[1] = system: FXR:RXRa (NR concentration 270 nM, RXRa partner concentration 90 nM)
Procedure, shortened: (§1)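 Ligand-free nuclear receptor dimers were bound for 1 h to custom Agilent 4×180K protein-binding microarrays. Detection used antibodies against each partner (one per run). Binding z-scores rest on regression-normalized fluorescence, with random background probes as the reference.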

[2] = system: LXRa:RXRa (NR concentration 270 nM, RXRa partner concentration 90 nM)
Procedure, shortened: as §1

[3] = system: LXRa homodimer (NR concentration 270 nM)
Procedure, shortened: as §1

[4] = system: LXRb:RXRa (NR concentration 270 nM, RXRa partner concentration 90 nM)
Procedure, shortened: as §1

[5] = system: LXRb homodimer (NR concentration 270 nM)
Procedure, shortened: as §1

[6] = system: PPARa:RXRa (NR concentration 270 nM, RXRa partner concentration 90 nM)
Procedure, shortened: as §1

[7] = system: PPARg:RXRa (NR concentration 180 nM, RXRa partner concentration 90 nM)
Procedure, shortened: as §1

[8] = system: PPARg:RXRa 270nM:90nM, anti-RXR (NR concentration 270 nM, RXRa partner concentration 90 nM)
Procedure, shortened: as §1

[9] = system: PPARg:RXRa 30nM:10nM, anti-RXR (NR concentration 30 nM, RXRa partner concentration 10 nM)
Procedure, shortened: as §1

[10] = system: PPARg:RXRa 90nM:30nM, anti-RXR (NR concentration 90 nM, RXRa partner concentration 30 nM)
Procedure, shortened: as §1

Sequence | PBM binding z-score [1] | PBM binding z-score [2] | PBM binding z-score [3] | PBM binding z-score [4] | PBM binding z-score [5] | PBM binding z-score [6] | PBM binding z-score [7] | PBM binding z-score [8] | PBM binding z-score [9] | PBM binding z-score [10]
CATACATGGTCAGCTAGGCCAGAGTAGGGACGGC | -0.504 | -0.26 | -0.736 | -0.962 | -0.25 | -1.12 | 0.342 | -0.789 | -0.741 | -0.753
TCTGCTAGGTCTGTTGGTCAGCTAACGAGCTGCC | -0.418 | -0.439 | -1.21 | -0.715 | 0.485 | -0.204 | -1.23 | 0.384 | 0.834 | 0.687
AGAACGAGGGCACGCTGAGTTGTTAGCAGAGTAG | 0.878 | 0.882 | -0.742 | 0.17 | -1.13 | 2.18 | 1.94 | 1.79 | 0.32 | 1.16
TCATATAGGTAAGACAGGTGAAAGTCGGCATCTA | 1.17 | 1.21 | 0.129 | 0.604 | 0.0128 | 1.49 | 0.925 | 2.42 | 4.15 | 3.3
TCATATAGGTAAAGGCGAAAGTCGAACGATATGA | 0.173 | 0.402 | -0.495 | 0.229 | -0.044 | 1.3 | 1.1 | 2.52 | 3.75 | 3.23
TCATATAGGTAATACAGGTGAAAATCGGCATCTA | 1.35 | 1.37 | 0.422 | 1.27 | 0.421 | 2 | 1.78 | 2.58 | 4.1 | 3.43
CCTACTGGGCCATTCAGATGTCATTGATCATATG | -0.368 | -0.638 | -0.391 | -0.292 | -0.418 | 0.25 | 0.6 | 0.494 | 0.00113 | 0.0703
CGTCCAAGGCCATAGGAGGTCAGTGAAGACAGAT | 2.46 | 3.14 | 0.814 | 1.69 | -0.756 | 2.21 | 0.688 | 0.571 | -0.185 | 0.133
TCTACAGGGTCAAAGGCCAGAGTACGAATGTCGA | 7.34 | 4.67 | 0.313 | 4.11 | 0.605 | 5.99 | 7.62 | 7.12 | 5.3 | 6.93
GCGACTGGGGCAAAGCAGGTTACCTTAAGGTTGG | 0.232 | 0.16 | -0.422 | 0.247 | -0.607 | 1.31 | 0.947 | 1.35 | -0.661 | 0.437
CCTACTGGGCCACGAAAGGTCATTGAATCAGTGA | 3.69 | 5.1 | 4.09 | 4.26 | 0.492 | 4.68 | 4.56 | 5.1 | 2.28 | 4.03
TCATATAGGTAATTGCTAGGTGAAAGTCCGATCT | 0.86 | 0.654 | 0.0873 | 0.781 | 0.17 | 1.41 | 0.771 | 2.36 | 3.67 | 3.02
TCTATTAGTTGATTAGGGCAACCAAAACAGCGGA | 0.762 | 0.673 | 0.188 | 0.699 | 0.773 | 1.06 | 0.435 | 2.01 | 3.9 | 2.83
CGTCAAAGTTCAACTAAGGTAACGGAAAGCACGC | 6.73 | 6.18 | 3.33 | 4.2 | 2.03 | 5.27 | 4.86 | 5.75 | 1.99 | 4.58
TAGCCTACGTCATGGGCCAGTATACCACGCGAAC | -0.49 | -0.556 | -0.342 | -0.379 | -0.666 | -0.649 | 0.599 | -0.711 | -0.624 | -0.961
CCTCGGAGGCCAACAGGAGGTCAGAGCTGCCAGA | 1.54 | 2.49 | 1.48 | 1.58 | -0.663 | 2.29 | 0.0544 | 0.339 | -0.921 | -0.26
CCTAGCAGGCCAGGGTCACTAAAGCATTTCGCTT | 1.78 | 1.59 | -0.472 | 1.78 | -1.37 | 3.06 | 0.442 | 1.2 | -0.365 | 0.422
GATACAGGGTCAAGGCCAGAGGACGCGTATTGAT | 6.78 | 4.13 | -0.101 | 3.54 | -0.0333 | 5.49 | 6.03 | 5.55 | 2.01 | 4.12
CCTACTGGGCCAAAGTTCATTGATTCCAATGCTC | 2.2 | 3.36 | 4.36 | 2.6 | 0.0133 | 5.47 | 10.9 | 9.53 | 9.33 | 11.8
CAAACTAGGACAAGGTCAAAGTCGGTTTGTGCCA | 4.54 | 4.18 | 2.08 | 3.48 | 0.526 | 5.05 | 5.5 | 5.41 | 3.12 | 4.9
TCTTGTATATCAGCAGGTTAAGAAAGCTGGCCAA | 0.775 | 0.883 | 0.29 | 1.03 | 0.727 | 0.972 | -0.165 | 1.63 | 3.19 | 2.42
ATCTCTCGGTAACAAGTTCAGTGAAAGAGAGGAC | 0.379 | 0.429 | 0.428 | 0.549 | 0.942 | 0.533 | 0.157 | 0.369 | 0.251 | 0.484
AGTCAAAGTTCAATAGGTAACGTAAGATTCAGCT | 5.27 | 5.09 | 3.45 | 3.08 | 1.59 | 4.37 | 5.82 | 5.74 | 2.88 | 4.97
CCGATTGGGGCAAAGGTTACCATACTCAGTACGA | 1.84 | 1.62 | -0.0955 | 2.33 | -0.878 | 4.89 | 8.96 | 8.43 | 7.85 | 8.46
ACAGACAGGTGAGTGACGGTAACTCAGCTGGACG | -0.187 | -0.0958 | -0.572 | -0.393 | -0.746 | -0.129 | 0.633 | 0.0382 | -0.358 | -0.388

Sequence | PBM binding z-score [1] | PBM binding z-score [2] | PBM binding z-score [3] | PBM binding z-score [4] | PBM binding z-score [5] | PBM binding z-score [6] | PBM binding z-score [7] | PBM binding z-score [8] | PBM binding z-score [9] | PBM binding z-score [10]
TATACAGGGTCAAAGGCCTGAGTACGAATGTCGA | 7.13 | 6.36 | 2.31 | 4.5 | 2.28 | 5.81 | 6.92 | 6.47 | 3.45 | 5.74
CGTCAAAGTTCAACTAAAGTAACGTAAAGCACGC | 6.66 | 6.26 | 3.94 | 4.14 | 2.66 | 4.93 | 5 | 5.38 | 2.2 | 4.09
ATATGTAGGTTCTCGGGTCATTCAGTTTGCGCAT | 2.58 | 2.33 | 1.35 | 2.78 | 0.765 | 3.89 | 3.39 | 3.71 | 1.14 | 2.94
TCTTGTAGAACAGCAGGTTAAGAAAGCTGGCCAA | -0.25 | -0.235 | -0.708 | -0.0015 | -0.898 | 0.675 | -0.134 | 1.17 | 2.2 | 1.9
TGAATGAGGTTATACGATCAGGGAACGTTGCAAA | 1.76 | 1.37 | -0.238 | 1.05 | -0.18 | 2.91 | 1.33 | 1.79 | 0.555 | 1.1
AGCTCTAGGTAAGACTCAGTTCAGTGAAGAACGC | -0.104 | 0.132 | 0.197 | -0.188 | -0.399 | -0.0359 | -0.139 | 0.0762 | 0.0391 | -0.261
TCTGCTAGGTCAACGATGGTCAGCCAATCTGCTA | 3.5 | 2.9 | -0.0342 | 1.57 | -0.0158 | 3.17 | 2.73 | 3.17 | 1.79 | 2.48
ATCTATAGGTAAAGATAGTTCAGTGAATGCAAAT | 0.466 | 5.29 | 0.591 | 1.55 | 0.423 | 0.82 | 1.09 | 0.484 | 0.425 | 0.604
TAGCCTAGGTCAGATCGGGCCATTATACGCTATA | 2.53 | 1.3 | -0.125 | 1.07 | -0.132 | 1.55 | 0.711 | 0.523 | -0.272 | 0.0184
TCGCGTAGGTTAGTCGGGGCATTCAGCCAACATA | 0.0922 | -0.043 | -0.337 | 0.83 | -0.797 | 0.69 | -0.444 | 0.614 | 0.929 | 0.992
TCTAGCAGGCCAGAGGATCACTCAAGAGGTACGG | -0.551 | -0.271 | -0.763 | -0.773 | -1.43 | -0.206 | 0.826 | 1.2 | 1.53 | 1.43
CAAACTAGGCCACAGAGGTCAAAGTCCGTGCGTA | 5.06 | 5.36 | 5.33 | 5.13 | 0.98 | 5.87 | 7.19 | 6.39 | 4.5 | 5.82
CATAGCAGGCCAATCTGGGTCACTCAAGGCTTGA | 0.72 | 1.46 | -0.00669 | 0.604 | 0.0178 | 3.01 | 2.72 | 2.73 | 0.652 | 2.05
AATACAGGGTCATCGTAGGACAGAGTACGCACAG | 7.26 | 6.53 | 2.99 | 4.91 | 1.66 | 5.73 | 6.66 | 6.04 | 3.07 | 4.95
CAAACTAGGTCAAAGGTCAAAGTGGAGCCAACCA | 7.94 | 7.01 | 5.57 | 6.96 | 3.14 | 7.45 | 13.9 | 11.2 | 12.3 | 13.7
GATACAGGGTCAGCTAGAGGCCAGAGAATGGAAA | 4.74 | 2.83 | -0.346 | 2.73 | -0.535 | 4.65 | 3.8 | 3.53 | 1.08 | 2.59
TCTGGGAGGACACGAAGGTCAGAGCTTTCCAGAG | 1.36 | 1.16 | 0.204 | 1.3 | -0.86 | 1.81 | 0.579 | 1.36 | 1.51 | 1.53
CCTACGGGGCCATCAGGTCATTGATATCAACGTT | 2.38 | 1.72 | 0.922 | 1.91 | -0.245 | 2.46 | 1.25 | 1.88 | 0.224 | 0.958
ACTCGGAGGACAAAGGTCAGAGCTACGCCAGTGA | 4.09 | 4.15 | 1.61 | 3.4 | 0.202 | 4.93 | 7.6 | 7.06 | 5.63 | 7.83
ACTCGGAGGACAAAGGTCAGACCTACGCCAGTGA | 4.44 | 4.05 | 2.02 | 3.64 | 0.528 | 4.93 | 7.6 | 6.95 | 4.94 | 6.85
ATATGTAGGTTAAGTGTCATTCAGGTTGGTTCGC | 1.68 | 2.16 | 1.09 | 1.93 | 0.826 | 4.74 | 7.81 | 7.39 | 6.14 | 7.88
CCACGGAGGACAACAGGAGGTCAGAGCTGCCAGA | 1.09 | 2.38 | 2.44 | 1.7 | -0.198 | 2.21 | 0.672 | 0.164 | -0.705 | -0.441
ATCTCTAGGCAACAAGTTCAGTGAAAGAGAGGAC | 0.0391 | 0.175 | -0.0655 | 0.139 | 0.432 | 0.498 | 0.668 | 1.15 | 0.633 | 1.09
CGTCAAAGTTCAACTAACGTAACGTAAAGCACGC | 6.21 | 5.98 | 3.62 | 4.08 | 2.43 | 4.99 | 4.65 | 5.21 | 2.17 | 4.04
